BaF3 tox – counter-screen for JAK2V617F inhibitors: parental Ba/F3 viability inhibitors | CellTiter-Glo ATP luminescence | 220,000 tested, 1.1% active | inhibition, % at 5.6 µM;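 active = inhibition above a per-campaign cutoff, the mean inhibition of all tested compounds plus 3 SD, cut at about 27% in these data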;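 note: 0% = DMSO wells and 100% = JAK Inhibitor I control wells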
KLF5 inhibitor – inhibitors of KLF5 expression | AID 1700 | inhibition, % at 5 µM | DLD-1 KLF5 promoter-luciferase reporter, luminescence | 290,000 tested, 0.23% active;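 active = inhibition above a per-plate limit of that plate's mean compound inhibition plus 3 SD, cut at about 60% in these data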;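 note: 0% = DMSO wells and 100% = LY294002 at 200 µM; higher means less KLF5 promoter-driven luciferase light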
IEC-6 cytotox – kills IEC-6 intestinal cells in KLF5 counter-screen; IEC-6 cytotoxicity, luminescence viability; inhibition, % at 5 µM; 290,000 tested, 0.78% active;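 note: 0% = plate median of test compound wells and 100% = cytotoxic reference compound wells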
aSyn UTR inh – 5' untranslated region of α-synuclein, MLPCN primary screen; alpha-synuclein 5'UTR reporter, inhibitor activity; inhibition, % (tested at 7.5 µM); 300,000 tested, 0.82% active; AID 1813; in the data active = inhibition above about 60%; inconclusive = no clear call, values can overlap the other calls;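 note: H4 neuroglioblastoma cells stably carrying SNCA 5'UTR luciferase fusion; 0% = DMSO wells and 100% = positive control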
Ba/F3 V617F tox – lowers viability of Ba/F3 cells expressing EpoR and JAK2V617F | AID 1446 | 220,000 tested, 1.1% active | ATP luminescence | inhibition, % at 5.6 µM;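 active = inhibition above the campaign mean plus 3 SD over all tested compounds, cut at about 24% in these data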;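 note: cytokine-independent growth of Ba/F3 cells driven by EpoR plus mutant JAK2; 0% = DMSO-treated cells and 100% = JAK inhibitor I control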
APP 5UTR inh – APP translation inhibition; SH-SY5Y APP 5'UTR-luciferase reporter, luminescence; 190,000 tested, 0.82% active; AID 1285; inhibition, % at 2 µM;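 active = inhibition above a set limit, derived from the sample mean plus 3 SD, cut at about 45% in these data; inconclusive = one replicate passes the limit while the other fails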
IEC-6 tox confirm – confirmation of cytotoxic compounds in rat IEC-6 intestinal epithelial cells; inhibition, % at 5 µM; 1,900 tested, 63% active; shares compounds with IEC-6 cytotox; IEC-6 rat intestinal epithelial viability, luminescence; AID 1907;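 note: 0% = vehicle and 100% = reference cytotoxic drug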
* = called active by the depositor; ? = inconclusive; . = not tested or not shown. A selection: hits, their analogues and other compounds. The true share with any hit is near 2.2%. Cut-off read from the data, not from the text of the source, unless noted: active = inhibition above about 22%; inactive = the rest.

SMILES | BaF3 tox | KLF5 inhibitor | IEC-6 cytotox | aSyn UTR inh | Ba/F3 V617F tox | APP 5UTR inh | IEC-6 tox confirm
O=C(Nc1ccc(N2CCOCC2)cc1)c1ccc(Br)o1 | . | -87 | -3 | -40 | . | . | .
COc1ccc(-n2cc(-c3ccc(Br)cc3)[nH]c2=S)cc1 | 5 | -25 | -6 | -138 | -3 | -15 | .
CCOc1ccccc1C1CC(=O)Nc2cc3c(cc21)OCCO3 (configuration not stated) | 78* | 60 | 66* | 92* | 80* | 14 | 54*
CC[n+]1ccccc1/C=C/c1ccc(N(C)C)cc1 | 76* | 30 | 22* | 10 | 99* | -2 | 23*
CCN1/C(=C\c2ccc3cc(C)ccc3[n+]2CC)Sc2cc(C)c(C)cc21 | 71* | -14 | 37* | 14 | 100* | 41 | 28*
CCc1ccc(/C=C2/Sc3ccccc3N(CC(=O)NCC3CCCO3)C2=O)cc1 (configuration not stated) | . | -4 | -1 | 1 | . | . | .
CCNc1nc(NC(C)(C)C)nc(N2CCCC2)n1 | 2 | -35 | 0 | 4 | -2 | -6 | .
CCCNS(=O)(=O)c1cccc(C(=O)OCc2cc(=O)oc3cc(OC)ccc23)c1 | . | 43 | 62* | -97 | . | . | 16
CCCCc1cc(=O)oc2cc(C)cc(OCC(=O)NCc3ccccn3)c12 | . | -14 | -12 | -12 | . | . | .
CC(=O)Oc1ccc(N(C(C)=O)S(=O)(=O)c2ccc3ccccc3c2)cc1 | . | -33 | -3 | 3 | . | . | .
COc1ccc(-c2ccnc(-c3ccc(O)cc3)n2)cc1 | 59* | 27 | 69* | -38 | 79* | 93* | 60*
CC(C)NCC(O)Cn1c2c(c3ccccc31)CCc1c-2cnn1-c1ccccc1 (configuration not stated) | 79* | 22 | 75* | 108* | 88* | 87* | 73*
CCc1cc2c(=O)[nH]c(-c3ccccn3)nc2s1 | 2 | -105 | 27* | ? | -3 | -34 | 49*
COc1ccc(OCC(=O)Nc2ccccc2N2CCN(C)CC2)cc1 | . | 17 | 2 | -13 | . | . | .
O=C1C(Cl)=C(NCCN2CCOCC2)C(=O)c2ccccc21 | . | -13 | 33* | -36 | . | . | 19
COc1cc(OC)cc(C(=O)Oc2c(CN3CCOCC3)cc(Cl)c3cccnc23)c1 | -5 | 23 | 80* | 92* | -2 | . | -7
COc1ccccc1N1C(N)=NC(N)=NC12CCCCC2 | . | -7 | 0 | 18 | . | . | .
O=[N+]([O-])c1ccc(-c2ccc(/C=N/Nc3nc(N4CCCC4)nc(N4CCCC4)n3)o2)cc1 | -1 | -11 | -9 | -13 | -2 | -4 | .
CCOC(=O)C(NC(=O)Nc1ccc(Cl)cn1)(Oc1ccc(F)cc1)C(F)(F)F (configuration not stated) | 12 | -3 | 25* | -52 | 7 | -7 | -4
CCOC(=O)c1cc(=O)[nH]c2ccccc12 | 6 | -36 | 3 | 23 | 0 | 16 | .
Cc1cc2c(NCCc3ccccc3)ncnc2s1 | . | -103 | 22* | -64 | . | . | 22*
O=C(Cn1ncc(Cl)c(Cl)c1=O)N1CCc2ccccc21 | -7 | 4 | 41* | 135* | 6 | 95* | 21
CCCN(CC(=O)Nc1ccc(F)c(F)c1F)CC(=O)Nc1c(Cl)cccc1Cl | 5 | -3 | 59* | 15 | 0 | -3 | 38*
NS(=O)(=O)c1ccc(CCNC(=O)CSc2nc3ccccc3c(=O)n2CCC(=O)N2CCCCC2)cc1 | 7 | 9 | 4 | -9 | -1 | -2 | .
COc1ccc(CNC(=O)C2CCN(C(=O)[C@@H]3Cc4ccccc4CN3)CC2)cc1 | . | -21 | -8 | 11 | . | . | .
SMILES | BaF3 tox | KLF5 inhibitor | IEC-6 cytotox | aSyn UTR inh | Ba/F3 V617F tox | APP 5UTR inh | IEC-6 tox confirm
CC(NC(=O)CN1CCOCC1)c1ccc(F)cc1 (configuration not stated) | . | -8 | -4 | 2 | . | . | .
COC(=O)c1ccc(Nc2cc(C)nc3ccc(C)cc23)cc1 | 3 | 35 | 26* | 53 | 11 | . | 27*
CC(=O)c1ccc(Nc2cc(C)nc3ccccc23)cc1 | 12 | 15 | 38* | 14 | 7 | 42 | 35*
COc1ccc(C(=O)N=C2SC3CS(=O)(=O)CC3N2c2ccc(C(C)=O)cc2)cc1 (configuration not stated) | . | -15 | -4 | 17 | . | . | .
COc1ccc(-c2oc3cc(O)c(OC)c(O)c3c(=O)c2OC)cc1 | . | . | . | -45 | . | . | .
O=c1c2ccccc2nc(SCCN2CCCCC2)n1CCc1ccccc1 | 12 | -11 | 22* | -50 | 8 | 12 | 9
CC1=Nc2cc(C(=O)NCCCN3CCOCC3)ccc2Sc2c(C)ccc(C)c21 | . | -8 | 18 | 41 | . | . | .
O=C(O)CCCCCCCCc1cn(Cc2ccc(C(=O)c3ccccc3)cc2)nn1 | . | -27 | 72* | -35 | . | . | 24*
O=C(c1ccc(Br)cc1)C(CN1CCOCC1)c1ccccc1 (configuration not stated) | . | -32 | 26* | -152 | . | . | 8
CCC(CC)C(=O)Nc1nnc(S(=O)(=O)N2CCCc3ccccc32)s1 | . | -10 | -6 | 3 | . | . | .
COc1ccc(CCn2c(N3CCN(C)CC3)nc3c2c(=O)[nH]c(=O)n3C)cc1 | 5 | -37 | 3 | -4 | -1 | 3 | .
CCOC(=O)Nc1ccc2c(c1)N(C(=O)CCN(CC)CC)c1ccccc1S2=O (configuration not stated) | . | -2 | 23* | -20 | . | . | 13
O=C(NCCc1ccccc1)/C(=C\c1cccc([N+](=O)[O-])c1)NC(=O)c1ccco1 | . | -15 | 0 | 0 | . | . | .
CCCN1CCC(NC(=O)Nc2ccc(Br)cc2)CC1 | 9 | -10 | -1 | -29 | 1 | 4 | .
O=C(NCC1CCOCC1)C1CCC(=O)N(Cc2cccc(C(F)(F)F)c2)C1 (configuration not stated) | . | -3 | 2 | -16 | . | . | .
O=C(CCCn1cncn1)N1CCCC(Nc2ccc(F)cc2)C1 (configuration not stated) | . | -12 | 0 | 1 | . | . | .
COc1cc(/C=C/C(=O)O)ccc1O | . | . | . | -8 | . | . | .
COC(=O)CC1COc2ccccc2N1S(=O)(=O)c1ccc(OC)cc1 (configuration not stated) | . | 32 | 31* | -23 | . | . | 0
CCOc1cc(/C=C2\CN(CC)C/C(=C\c3ccc(O)c(OCC)c3)C2=O)ccc1O | . | 19 | 74* | 102* | . | . | 23*
COCc1cc(=O)[nH]c(Nc2nc3ccc(C)cc3o2)n1 | 7 | -58 | 26* | 16 | 1 | 15 | 36*
CCOc1cc(C(=O)NN=C2CCCC2)cc(OCC)c1OCC | . | 17 | 80* | -20 | . | . | -1
COc1ccc(-c2noc(CN(C)Cc3ccccc3)n2)c(OC)c1OC | . | -42 | 3 | -68 | . | . | .
CC1c2cc3c(cc2CCN1C(=O)c1cccc(Cl)c1)OCCCO3 (configuration not stated) | . | -10 | 25* | -65 | . | . | 8
O=C(Cc1ccc(Cl)cc1)Nc1cc(S(=O)(=O)N2CCOCC2)ccc1N1CCCC1 | -2 | -4 | -7 | 10 | 1 | 20 | .
CC(=O)N(C1=C(Cl)C(=O)c2ccccc2C1=O)C1CCCCC1 | -5 | -13 | 25* | ? | 2 | . | 8
